Inhibition and activity data for 39 compounds are collected here from PubChem BioAssay.

The other results are listed elsewhere or left out. Active and inactive are the calls of the source. Unless noted, no stated cut-off is given here; in the data, active means activity above about 50%; inactive means the rest.

The nature of assay [1]: HIF-2a driven luciferase blockers, single dose – luminescence, 786-0 RCC cells, confirmation (AID 651580;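 active means mean inhibition across four replicates of at least 40 percent at the single tested concentration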). The settings on record: HIF-2a luciferase reporter luminescence, overnight, at 18.8 µM, stronger effect = higher value. For orientation: A reporter such as luciferase makes a cellular process visible.
Assay [2] can be described thus: HIF-1a luciferase reporter signal reduction – MiaPaCa-2 cells, single concentration, counter-screen for HIF-2a inhibitor project, confirmation (AID 651589;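 active means mean inhibition of the reporter signal across four replicates at the single tested dose of 50% or more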). To be noted: MiaPaCa-2 HIF-1a luciferase reporter, desferoxamine, overnight; at 18.8 µM; stronger effect = higher value.
The target of assay [3] is Tumor necrosis factor receptor superfamily member 10B (Homo sapiens) (UniProt O14763). In words: viability loss of caspase-8 NB7 cells with TRAIL – with/without TRAIL, luminescence panel, confirmation (AID 651596). The settings on record: NB7 neuroblastoma + caspase-8, TRAIL sensitization, NB7 Caspase-8, with TRAIL, mean of runs, at 10 µM, stronger effect = higher value.
Tumor necrosis factor receptor superfamily member 10B (Homo sapiens), sequence (O14763 whole entry, looked up): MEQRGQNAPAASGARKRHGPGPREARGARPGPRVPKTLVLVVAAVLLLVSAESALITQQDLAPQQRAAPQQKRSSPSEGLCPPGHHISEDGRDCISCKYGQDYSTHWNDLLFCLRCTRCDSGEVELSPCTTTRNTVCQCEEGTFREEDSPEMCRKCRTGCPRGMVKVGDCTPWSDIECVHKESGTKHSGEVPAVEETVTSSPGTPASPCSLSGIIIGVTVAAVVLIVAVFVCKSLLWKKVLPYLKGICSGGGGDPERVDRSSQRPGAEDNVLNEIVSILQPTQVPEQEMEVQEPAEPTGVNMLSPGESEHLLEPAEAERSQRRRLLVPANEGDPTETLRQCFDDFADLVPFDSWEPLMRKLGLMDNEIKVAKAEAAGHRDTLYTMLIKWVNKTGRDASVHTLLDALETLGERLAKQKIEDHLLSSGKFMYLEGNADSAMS
Assay in assay [4]: as above
To be noted: NB7 neuroblastoma + caspase-8, without TRAIL, NB7 Caspase-8, without TRAIL, mean of runs, at 10 µM.

As a reminder, the inhibition is the drop in the measured response relative to a control, in per cent. For the compound `Cc1c(CCC(=O)O)c(=O)oc2cc3occ(-c4ccccc4)c3cc12`, the values for the inhibition in assay [1] and in assay [2] were 68.1% (active) and 50.7% (active), respectively.

For the compound `N#C/C(=C/c1cccc([N+](=O)[O-])c1)c1nnc2n1CCCCC2`, the inhibition in assay [1] was 23.5% (inactive); in assay [2], 11.7% (inactive).

Consider `CC[C@@H]1Cc2cc(O)ccc2C2=C1c1ccc(O)cc1C[C@H]2CC`, for which the inhibition in assay [1] was 54.5% (active); in assay [2] it was 104% (active).

Take `CSCCC(NC(=O)c1ccc(Cl)c([N+](=O)[O-])c1)C(=O)N1CCN(C/C=C/c2ccccc2)CC1` (configuration not stated): the figures for the activity in assay [3] and in assay [4] were 36.3% and 24.4%, respectively.

On to `CCOc1ccc(CNC(=O)C2CCCN(c3nnc(C)c4c(C)n(-c5ccccc5)nc34)C2)cc1` (configuration not stated), for which the inhibition in assay [1] was 6.1% (inactive); in assay [2], -3.66% (inactive).

In the case of `O=C(Nc1ccc2c(c1)CCC2)c1ccc(F)cc1`, the figures for the activity in assay [3] and in assay [4] were 49.5% and 44.1%, respectively.

With `C(=Cc1c[nH]c2ccccc12)c1ccc2ccccc2n1`, the activity in assay [3] stood at 61.1%; in assay [4], 52.8%.

As to `C=CCN=c1scc(-c2ccccc2)n1/N=C/c1ccccn1`, the values for the activity in assay [3] and in assay [4] were 37.6% and 24.8%, respectively.

On to `Cc1nc(SCCC(=O)O)c2cc(-c3ccccc3)sc2n1`, for which the activity in assay [3] was 59%.

With `O=C(CN1C(=O)c2ccccc2S1(=O)=O)c1ccc(Cl)cc1Cl`, the activity in assay [3] turned out to be 64.3%.

On to `CC(=O)Nc1sc2c(c1-c1nc3ccccc3s1)CN(C(C)C)CC2`, for which the activity in assay [3] is 38%; in assay [4] it was 73.8%.

In the case of `COc1cccc2c(C)c(C(=O)O)[nH]c12`, the values for the inhibition in assay [1] and in assay [2] were 35.5% (inactive) and 37.3% (inactive), respectively.

`NC(N)=Nc1nc(-c2ccccc2)c2cc(Cl)ccc2n1`: the inhibition is 17.8% (inactive) in assay [1] and 107% (active) in assay [2].

`Cc1ccc2nc(N(CCCN(C)C)C(=O)c3ccc(S(=O)(=O)N4CCc5ccccc5C4)cc3)sc2c1`: the figures for the activity in assay [3] and in assay [4] were 55.4% and 68.3%, respectively.

On to `C=CCNC(=O)c1cc(-c2ccc3c(c2)OCO3)on1`, for which the activity in assay [3] was 63.3%; in assay [4], 61.1%.

For `O=C(N/N=C/c1cccc(NC(=O)c2ccc(Cl)cc2)c1)c1ccc(O)cc1`, the activity in assay [3] was 58.4%; in assay [4] it was 42%.

As to `COc1ccc(-c2oc3ncnc(NCCCO)c3c2-c2ccc(OC)cc2)cc1`, the inhibition in assay [1] was 37.9% (inactive); in assay [2], 82.4% (active).

For the compound `COc1ccc(CC(N)c2csc(NC(=O)Nc3ccc(C(C)C)cc3)n2)cc1` (configuration not stated), the inhibition is 3.55% (inactive) in assay [1] and 101% (active) in assay [2]. Also, the activity in assay [3] amounted to 82.5%; in assay [4], 97.2%.

Turning to `Cc1ccn(-c2ccc(NC(=O)c3cccs3)cc2)n1`, the activity stood at 59.7% in assay [3] and 65.7% in assay [4].

Turning to `O=C(Nc1ccc2c(c1)OCCO2)c1ccc(Cl)cc1Cl`, the activity in assay [3] was 72.8%; in assay [4], 66.6%.

With `CC1(C)N=C(N)N=C(N)N1c1cccc(C#N)c1`, the activity in assay [3] was 81.8%; in assay [4], 86.1%.

As for `Cc1cc(-c2n[nH]c(=S)n2/N=C/C(Br)=C/c2ccccc2)n[nH]1`, the figures for the inhibition in assay [1] and in assay [2] were 22.8% (inactive) and 105% (active), respectively.

`CN(C)CCNC(=O)c1cccc(-c2cnc3c(NC=O)cc(-c4cccc(C(F)(F)F)c4)cn23)c1`: the inhibition in assay [1] was 8.84% (inactive); in assay [2], 106% (active). The activity came out at 46.6% in assay [3] and 90.8% in assay [4].

For the compound `Cc1ccc(NC(=S)NC(NC(=O)Cc2cccc3ccccc23)C(Cl)(Cl)Cl)cc1` (configuration not stated), the inhibition in assay [1] is -32.9% (inactive); in assay [2], 98.7% (active).

For `O=C(CCl)N(Cc1cccc([N+](=O)[O-])c1)c1cccc(Cl)c1`, the values for the inhibition in assay [1] and in assay [2] were 62.8% (active) and 107% (active), respectively. Moreover, the activity in assay [3] worked out at 99.1%; in assay [4], 99.6%.

In the case of `COc1ccc(C(=O)/C=C/c2ccc(-c3ccccc3)cc2)cc1CSCC(=O)O`, the inhibition in assay [1] is -10.7% (inactive); in assay [2], 62.4% (active).

As to `NC(N)=Nc1ccc(C=C2C=Cc3ccccc32)cc1`, the activity was 96.6% in assay [3] and 68.5% in assay [4].

Regarding `COC(=O)CSc1nnc(NC(=O)/C=C\c2ccc3c(c2)OCO3)s1`, the values for the activity in assay [3] and in assay [4] were 49.5% and 66.2%, respectively.

For the compound `OCCN1CCN(C(=S)c2ccc(-c3ccccc3)cc2)CC1`, the inhibition is 93% (active) in assay [1] and 69.1% (active) in assay [2].

For `COc1ccc2nc(Nc3nc(-c4cc5ccccc5oc4=O)cs3)sc2c1`, the activity came out at 50.4% in assay [3] and 47.4% in assay [4].

Regarding `CCOC(=O)c1cc([N+](=O)[O-])cc([N+](=O)[O-])c1Sc1ncnc2nc[nH]c12`, the values for the activity in assay [3] and in assay [4] were 51.5% and 71.2%, respectively.

For `COc1cc2c(cc1O)C(SC)=NC(C)(C)C2`, the inhibition in assay [1] is 2.51% (inactive); in assay [2], 66.5% (active).

Take `Cc1cccc(NC(=O)c2cnc3ccccn3c2=O)c1`: the activity in assay [3] is 69%; in assay [4], 62.9%.

As to `Oc1ccc(-c2cnc(-c3ccc(O)cc3)nc2)cc1`, the activity turned out to be 88.2% in assay [3] and 93.3% in assay [4].

For `COC(=O)c1c(-c2ccccc2)csc1NC1=NS(=O)(=O)c2ccccc21`, the activity in assay [3] stood at 74.7%; in assay [4], 73.3%.

For the compound `CC(C)(C)OC(=O)NCc1ccc(CNC(=O)c2[nH]cnc2C(=O)Nc2ccccc2F)cc1`, the activity in assay [3] was 43.6%; in assay [4], 34.9%.

For `Cc1ccccc1/C(N)=N/OC(=O)/C=C/c1ccccc1`, the values for the activity in assay [3] and in assay [4] were 98.7% and 97.3%, respectively.

Consider `CSc1ccc(NC(=O)Nc2cc(C)ccn2)cc1`, for which the values for the activity in assay [3] and in assay [4] were 52.8% and 35.7%, respectively.

As to `C(=C\c1nc2ccccc2[nH]1)/c1ccccc1`, the figures for the activity in assay [3] and in assay [4] were 93.8% and 93.6%, respectively.
